Assay results published in PubChem BioAssay (NCATS).
Values joined by “and” are separate entries in the source; they are usually repeats but may differ in a detail not shown here. Equal values may be shown once. Inconclusive results are not listed. Active and inactive are the calls of the source. Calls come from the whole dose curve; as a rule, active = well fitted curve in the direction sought with a large enough effect; inconclusive = small, poorly fitted or top-dose-only effect, or another doubt; inactive = no such curve, though single readings can be large; an effect the other way counts as inactive or inconclusive. Non-standard residues stand in square brackets, D forms with d. Residues, ends and D or L forms follow the SMILES beside them. *: point of attachment. Nva = CCC[C@H](N)C(=O)O; Cbz = O=C(OCc1ccccc1)*

Tests used:
[1] = qHTS Screen of the MIPE 4.0 Collection Against Ewings Sarcoma (TC32) (AID 1259256); note: nearly all actives have a fitted effect of over 45% in size
Procedure, shortened: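 Cells plated in serum-containing RPMI (5% FBS) and treated with compound dilutions for 48 h. Readout luminescent viability; normalization relied on vehicle (no inhibition) and media-only columns (full inhibition).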

[2] = P-glycoprotein substrates identified in KB-8-5-11 adenocarcinoma cell line, qHTS therapeutic library screen (AID 1346987); note: nearly all actives have a fitted effect of over 65% in size
Procedure, shortened: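 P-gp-mediated resistance screen: KB-8-5-11 cells treated 72 h with compounds in dose-response. CellTiter-Glo viability.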

[3] = qHTS of pediatric cancer cell lines to identify multiple opportunities for drug repurposing: Primary screen for TC32 cells (AID 1347089); note: nearly all actives have a fitted effect of over 60% in size
Procedure, shortened: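 TC32 cells, 500-1,000/well in growth medium, compound-treated 48 h at 37 °C; viability from CellTiter-Glo luminescence. Primary screen: MIPE 11-point (0.78 nM–46 µM final), NPC 8-point (0.59 nM–46 µM final); confirmatory at 11-point dilutions.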

[4] = qHTS of pediatric cancer cell lines to identify multiple opportunities for drug repurposing: Primary screen for DAOY cells (AID 1347090); note: nearly all actives have a fitted effect of over 55% in size
Procedure, shortened: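 Cell viability, CellTiter-Glo luminescence; 500-1,000 cells/well, 8- or 11-point titration, 48 h compound exposure at 37 degrees C, 5% CO2. Controls: DMSO neutral, bortezomib 2.3 µM final as positive.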

[5] = NS1 protein of Zika virus - qHTS assay to identify small molecule inhibitors in human HEK 293 cells (AID 1347053); note: nearly all actives have a fitted effect of over 55% in size
Procedure, shortened: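 Inhibition of NS1 expression was scored in HEK 293 cells given compound 1 h ahead of MR766 virus (MOI = 0.5). Following 24 h at 37 C, two anti-NS1 antibodies generated a TR-FRET signal, scaled between uninfected and infected controls.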
Potency is the fitted concentration of half-maximal effect.

SMILES	Potency [1]	Potency [2]	Potency [3]	Potency [4]	Potency [5]
CC(C)C[C@H](NC(=O)[C@@H](NC(=O)c1cccc(-c2ccccc2)n1)[C@@H](C)O)B(O)O	0.0662 µM (active)	833 nM (active) and 820 nM (active)	0.466 µM (active)	0.059 µM (active)	–
O=C(C=Cc1ccc(CN(CCO)CCc2c[nH]c3ccccc23)cc1)NO	0.148 µM (active)	0.59 µM (active)	0.93 µM (active)	0.469 µM (active)	–
Nc1nc(N)c2nc(-c3cccc(O)c3)c(-c3cccc(O)c3)nc2n1	20.9 µM (active)	11.8 µM (active)	–	7.43 µM (active)	–
CCCCCN=C(N)NN=Cc1c[nH]c2ccc(OC)cc12	4.18 µM (active)	10.5 µM (active)	16.5 µM (active)	–	–
COC(=O)[C@@H]1[C@H]2C[C@@H]3c4[nH]c5ccccc5c4CCN3C[C@@H]2CC[C@@H]1O	inactive	inactive	inactive	inactive	–
CC(=O)NCC(=O)N1[C@H]2CC[C@H]1c1cc(Nc3ncc(C(F)(F)F)c(NC4CCC4)n3)ccc12	0.209 µM (active)	3.72 µM (active)	0.131 µM (active)	18.7 µM (active)	–
COc1cc2c(cc1O)CCC1C2CC[C@@]2(C)C1CC[C@@H]2O (some centres undefined)	2.64 µM (active)	1.32 µM (active)	18.6 µM (active)	–	–
CCN(CC)CCNC(=O)c1c(C)[nH]c(C=C2C(=O)Nc3ccc(F)cc32)c1C	10.8 µM (active)	1.21 µM (active)	12 µM (active)	–	–
CCN(CC)Cc1ccc2cc(COC(=O)Nc3ccc(C(=O)NO)cc3)ccc2c1	0.662 µM (active)	7.43 µM (active)	5.87 µM (active)	2.96 µM (active)	–
O=C(C=CC=Cc1ccc2c(c1)OCO2)N1CCCCC1	inactive	inactive	inactive	inactive	–
C[C@@H](Cc1cc2c(c(C(N)=O)c1)N(CCCO)CC2)NCCOc1ccccc1OCC(F)(F)F	inactive	inactive	inactive	inactive	–
C=CCNC1=C2C[C@@H](C)C[C@H](OC)[C@@H](O)[C@@H](C)C=C(C)[C@H](OC(N)=O)[C@@H](OC)C=CC=C(C)C(=O)NC(=CC1=O)C2=O	0.372 µM (active)	3.72 µM (active)	1.17 µM (active)	2.96 µM (active)	–
CC(=O)O[C@@]12CO[C@H]1C[C@H](O)[C@@]1(C)C(=O)[C@H](O)C3=C(C)[C@@H](OC(=O)C(O)[C@@H](NC(=O)OC(C)(C)C)c4ccccc4)C[C@@](O)([C@@H](OC(=O)c4ccccc4)[C@@H]21)C3(C)C (some centres undefined)	inactive	0.0166 µM (active)	0.0001 µM (active)	–	–
CCOc1cc2c(c(F)c1OCC)C(=N)N(CC(=O)c1cc(N3CCOCC3)c(OC)c(C(C)(C)C)c1)C2	8.33 µM (active)	20.9 µM (active)	inactive	–	–
c1cc(CN2CCCNCCNCCCNCC2)ccc1CN1CCCNCCNCCCNCC1	inactive	inactive	inactive	inactive	–
COc1cc(OC)c(C=CS(=O)(=O)Cc2ccc(OC)c(NCC(=O)O)c2)c(OC)c1	0.0526 µM (active)	0.264 µM (active)	0.294 µM (active)	–	–
CC(C)c1cc(C(C)C)c(CC(=O)NS(=O)(=O)Oc2c(C(C)C)cccc2C(C)C)c(C(C)C)c1	inactive	7.31 µM (active)	inactive	–	–
C#CCC(Cc1cnc2nc(N)nc(N)c2n1)c1ccc(C(=O)N[C@@H](CCC(=O)O)C(=O)O)cc1 (some centres undefined)	0.0332 µM (active)	0.0418 µM (active)	0.037 µM (active)	0.118 µM (active)	–
c1ccc(CNc2nc(NCc3ccccc3)c3ccccc3n2)cc1	23.5 µM (active)	20.9 µM (active)	inactive	–	–
CN(CC(=O)N(Cc1ccc(C2CCCCC2)cc1)c1ccc(C(=O)O)c(O)c1)S(=O)(=O)c1c(F)c(F)c(F)c(F)c1F	6.62 µM (active)	inactive	inactive	–	–

SMILES	Potency [1]	Potency [2]	Potency [3]	Potency [4]	Potency [5]
Cn1cc(CNCC2CCN(c3ncc(C(=O)NO)cn3)CC2)c2ccccc21	0.0209 µM (active)	1.05 µM (active)	0.415 µM (active)	0.235 µM (active)	–
O=c1ccn([C@@H]2O[C@H](CO)[C@H](O)[C@@H]2F)c(=O)[nH]1	18.7 µM (active)	inactive	inactive	inactive	–
Cn1c(Nc2ccc(C(F)(F)F)cc2)nc2cc(Oc3ccnc(-c4ncc(C(F)(F)F)[nH]4)c3)ccc21	2.09 µM (active)	20.9 µM (active)	16.5 µM (active)	18.7 µM (active)	–
CN(C)CC(=O)N1CCC(c2ccc(NC(=O)c3ncc(C#N)[nH]3)c(C3=CCCCC3)c2)CC1	20.9 µM (active)	inactive	inactive	–	–
C#C[C@]1(O)CC[C@@H]2[C@@H]3CCc4cc(O)ccc4[C@H]3CC[C@@]21C	20.9 µM (active)	11.8 µM (active)	inactive	14.8 µM (active)	–
CCOC(=O)[C@@H](N)Cc1ccc(-c2cc(O[C@H](c3ccc(Cl)cc3-n3ccc(C)n3)C(F)(F)F)nc(N)n2)cc1	20.9 µM (active)	inactive	inactive	–	–
CCC[C@@H](C=O)NC(=O)[C@H](CC(C)C)NC(=O)[C@H](CC(C)C)NC(=O)OCc1ccccc1 (Cbz-Leu-Leu-[Nva]-aldehyde)	1.05 µM (active)	7.43 µM (active)	3.7 µM (active)	0.935 µM (active)	–
O=C(CN1C(=O)C2(CCCC2)NC[C@H]1c1cc(F)cc(F)c1)Nc1ccc2c(c1)C[C@@]1(C2)C(=O)Nc2ncccc21	inactive	inactive	inactive	inactive	–
CC(C)[C@H](CO)Nc1nc(Nc2cccc(Cl)c2)c2ncn(C(C)C)c2n1	10.5 µM (active)	10.5 µM (active) and 20.6 µM (active)	–	18.7 µM (active)	–
CC(=O)[C@]1(O)Cc2c(O)c3c(c(O)c2[C@@H](O[C@H]2C[C@H](N)[C@@H](O)[C@H](C)O2)C1)C(=O)c1ccccc1C3=O	0.0047 µM (active)	0.833 µM (active)	0.587 µM (active)	0.935 µM (active)	–
C=CCNc1c(O)cc2c(O)c1C[C@@H](C)C[C@H](OC)[C@@H](O)[C@@H](C)C=C(C)[C@H](OC(N)=O)[C@@H](OC)C=CC=C(C)C(=O)N2	0.264 µM (active)	6.62 µM (active)	1.65 µM (active)	–	–
c1coc(CNc2ncnc3nc[nH]c23)c1	inactive	inactive	inactive	inactive	–
Cc1ncc(-c2ccnc(Nc3ccc(S(C)(=O)=O)cc3)n2)n1C(C)C	4.18 µM (active)	7.43 µM (active) and 13 µM (active)	13.1 µM (active)	4.69 µM (active)	–
N#CC(=C(N)Sc1ccc(N)cc1)c1ccccc1C(F)(F)F	5.26 µM (active)	inactive	–	inactive	–
CCOc1cc2ncc(C#N)c(Nc3ccc(OCc4ccccn4)c(Cl)c3)c2cc1NC(=O)C=CCN(C)C	2.96 µM (active)	–	–	–	inactive
COc1cc2c(cc1OC)[C@@H]1C(=O)c3ccc4c(c3O[C@@H]1CO2)C=CC(C)(C)O4	0.0662 µM (active)	5.17 µM (active)	–	0.0743 µM (active)	–
CCOC(=O)N1CCN([N+]([O-])=NOc2ccc([N+](=O)[O-])cc2C#N)CC1	2.64 µM (active)	–	3.7 µM (active)	–	2.96 µM (active)
NC(=NCCCCCCN=C(N)N=C(N)Nc1ccc(Cl)cc1)N=C(N)Nc1ccc(Cl)cc1	7.43 µM (active)	–	–	5.9 µM (active)	inactive
Oc1ccc(-c2ccc(-c3cc(Nc4cccc(CNC5CC5)c4)n[nH]3)cc2)c(O)c1	5.9 µM (active)	–	–	14.8 µM (active)	–
